Values without a mark were called inactive.
Tested on: Vero E6 infected with SARS-CoV-2
Assay: inhibition of SARS-CoV-2 cytopathic effect; higher = more antiviral protection, active = above 15
Conditions: 48 h

| SMILES | inhibition of SARS-CoV-2 cytopathic effect (1 nM) | inhibition of SARS-CoV-2 cytopathic effect (8.33 nM) | inhibition of SARS-CoV-2 cytopathic effect (100 nM) | inhibition of SARS-CoV-2 cytopathic effect (833.33 nM) | inhibition of SARS-CoV-2 cytopathic effect (10000 nM) |
| --- | --- | --- | --- | --- | --- |
| CCCCCCNC(=O)n1cc(F)c(=O)[nH]c1=O [carmofur] | 2.01% | 4.18% | 2.63% | 2.67% | 4.01% |
| CN1Cc2ccccc2[C@@H]2c3cccc4[nH]cc(c34)C[C@H]21 | 0.05% | 0.93% | -1.06% | 0.95% | 2.21% |
| CCCCCCOC(=O)NC(=N)c1ccc(NCc2nc3cc(C(=O)N(CCC(=O)OCC)c4ccccn4)ccc3n2C)cc1 [dabigatran-etexilate] | 1% | 2.6% | 1.5% | 1.44% | -2.8% |
| O[C@@H]1CCCC[C@H]1N1CCC(c2ccccc2)CC1 (racemic) [vesamicol] | 0.17% | 1.74% | 0.78% | 1.42% | 1.14% |
| CN1CCC[C@@H]1CCO[C@](C)(c1ccccc1)c1ccc(Cl)cc1 [clemastine] | 3.3% | 4.37% | 2.07% | 0.78% | 0.68% |
| C[N+](C)(C)NCCC(=O)O [meldonium] | -1.15% | -0.85% | -2.99% | -0.28% | -2.51% |
| Cc1nc[nH]c1CCN [4-methylhistamine] | -0.91% | -0.74% | -0.39% | -2.08% | 0% |
| Fc1ccccc1-c1nc2ccn(Cc3ccc(-c4ccc(C(F)(F)F)cc4C(F)(F)F)nn3)cc-2n1 [tegobuvir] | 0.53% | 2.58% | 3.4% | 1.35% | -1.75% |
| C[C@H](NC[C@H](O)CP(=O)(O)CC1CCCCC1)c1ccc(Cl)c(Cl)c1 | 0.9% | -0.56% | -1.52% | 0.84% | 0.91% |
| CCC(=O)O[C@@H]1CC(=O)O[C@H](C)C/C=C/C=C/[C@H](O)[C@H](C)C[C@H](CC=O)[C@H](O[C@@H]2O[C@H](C)[C@@H](O[C@H]3C[C@@](C)(O)[C@@H](OC(=O)CC)[C@H](C)O3)[C@H](N(C)C)[C@H]2O)[C@H]1OC [midecamycin] | -1.27% | -3.06% | -2.36% | -0.5% | -0.33% |
| C[n+]1ccccc1C=NO [pralidoxime] | 1.86% | 0.25% | 0.14% | 0.94% | 1.11% |
| Cc1[nH]c(/C=C2\C(=O)Nc3ccc(F)cc32)c(C)c1C(=O)NCCN1CCCC1 [toceranib] | -2.12% | -2.33% | -1.03% | -1.29% | -7.87% |
| CC1(C)CC(Oc2ccc(-c3ccc(-c4cn[nH]c4)cc3O)nn2)CC(C)(C)N1 | 1.13% | 0.25% | 2.2% | -9.03% | -14.9% |
| CC(C)(C)NCC(O)c1ccc(O)c(CO)c1 (stereo not given) [albuterol] | -4.08% | -2.63% | -5.03% | -4.97% | -3.93% |
| CCC1(CC)C(=O)C=CNC1=O [pyrithyldione] | 1.54% | 0.58% | -3.23% | -6.45% | -4.46% |
| CS(=O)(=O)Nc1c(O)ccc2c1CCC[C@H]2C1=NCCN1 | 1.13% | -1.43% | -1.29% | 0.49% | -3.82% |
| O=C1C2CC=CCC2C(=O)N1SC(Cl)(Cl)Cl (stereo not given) [captan] | 1.85% | 4.35% | 4.16% | 4.29% | 7.49% |
| C[C@@H]1C(=O)O[C@H]2C[C@@]34[C@H]5C[C@@H](C(C)(C)C)[C@]36[C@@H](OC(=O)[C@@H]6O)O[C@@]4(C(=O)O5)[C@]21O [Ginkgolide A] | 3.54% | 2.25% | 2.7% | 1.3% | -1.89% |
| CCOc1ccc(-c2nc(-c3cccc4c3CCC4NCCO)no2)cc1OCC (stereo not given) | -0.52% | 0.67% | 1.13% | 0.77% | 5.33% |
| OC(c1ccc(-c2ccc(CN3CCN(Cc4ccncc4)CC3)cc2)c(F)c1)(C(F)(F)F)C(F)(F)F | -1.89% | 0.74% | -2.07% | -1.4% | -1.46% |

| SMILES | inhibition of SARS-CoV-2 cytopathic effect (1 nM) | inhibition of SARS-CoV-2 cytopathic effect (8.33 nM) | inhibition of SARS-CoV-2 cytopathic effect (100 nM) | inhibition of SARS-CoV-2 cytopathic effect (833.33 nM) | inhibition of SARS-CoV-2 cytopathic effect (10000 nM) |
| --- | --- | --- | --- | --- | --- |
| c1cc2c(c(N3CCNCC3)c1)OCCO2 [eltoprazine] | 3.51% | 2.36% | 2.47% | -1.11% | -4.55% |
| CC(C)NCC(O)COc1ccc(COCCOC(C)C)cc1 (stereo not given) [bisoprolol] | -5.27% | -2.6% | -2.42% | -3.57% | -3.25% |
| CCCCCCCCCCCCCCCC(=O)O[C@@H]1[C@@H](O)[C@@H](O)[C@@H]([C@H](NC(=O)[C@@H]2C[C@@H](CCC)CN2C)[C@H](C)Cl)O[C@@H]1SC [clindamycin-palmitate] | -0.87% | -2.61% | -3.02% | -0.74% | -3.94% |
| Cc1ccnc2c1NC(=O)c1cccnc1N2C1CC1 [nevirapine] | -0.06% | 2.22% | 0.61% | 0.25% | 0.49% |
| O=C(NOCC1CC1)c1ccc(F)c(F)c1Nc1ccc(I)cc1Cl | -1.59% | -0.84% | -7.28% | -6.38% | -13.8% |
| Cc1cccc(-c2nn3c(c2-c2ccnc4ccc(C(N)=O)cc24)CCC3)n1 | 0.85% | -0.43% | -0.97% | -0.85% | -1.59% |
| CC(C)Nc1cccnc1N1CCN(C(=O)c2cc3cc(NS(C)(=O)=O)ccc3[nH]2)CC1 [delavirdine] | -1.49% | -0.85% | 1.56% | 1.65% | 2.87% |
| COC(=O)C1=C(C)NC(C)=C(C(=O)OCC(C)C)C1c1ccccc1[N+](=O)[O-] (stereo not given) [nisoldipine] | -1.53% | 0.72% | -2.24% | -0.83% | 1.64% |
| O=C(NCc1ccc2c(c1)OCO2)c1c(Cl)cccc1Cl [alda-1] | -2.37% | 0.82% | -2.66% | -5.92% | -3.23% |
| CC(C)c1ccc(NC(=O)Cn2cnc3c2c(=O)n(C)c(=O)n3C)cc1 | -0.13% | 1.6% | 1.39% | 2.45% | 3.83% |
| NCCCCN(Cc1nc2ccccc2[nH]1)[C@H]1CCCc2cccnc21 | -0.42% | -1.96% | 0.37% | -1.81% | 0.08% |
| O=C1CCC[C@@H]2[C@H]3CCC[N+]4([O-])CCC[C@@H](CN12)[C@@H]34 (stereo not given in full) [oxymatrine] | 2.76% | 1.55% | 1.11% | 0.79% | -1.71% |
| CC1OC2(CS1)CN1CCC2CC1 (stereo not given) [cevimeline] | -0.26% | -0.65% | -1.15% | -0.01% | -1.57% |
| CCn1c(=O)/c(=C2\Sc3ccccc3N2C)s/c1=C\c1cccc[n+]1CC | -0.41% | 2.22% | -0.82% | -0.9% | -6.25% |
| CN(C)CCC=C1c2ccccc2CCc2ccccc21 [amitriptyline] | -2.51% | -0.51% | 5.58% | 1.84% | -2.45% |
| CC(C)[C@H]1CC[C@H](C(=O)N[C@H](Cc2ccccc2)C(=O)O)CC1 [nateglinide] | 0.56% | 2.28% | 0.38% | 1.09% | 1.33% |
| C[C@]12COC(=O)C[C@@H]1CC[C@@H]1[C@@H]2CC[C@@]2(C)[C@H]1CC[C@]2(C)O [Oxandrolone] | 1.55% | 0.57% | -0.27% | -0.56% | 0.44% |
| C/C(=N\NC(=S)N1CCC1)c1ccccn1 | 0.2% | 0.91% | 2.65% | -1.1% | 20.1% (active) |
| N#Cc1c[nH]c2c(C(=O)N3CCN(CCc4ccc(F)cc4)CC3)cccc12 [pruvanserin] | 3.23% | -1.53% | 2.62% | 1.31% | 1.69% |
| CCCCn1c(=O)c2[nH]c(C34CC5CC(CC3C5)C4)nc2n(CCCO)c1=O | 1.96% | 2.64% | 0.93% | -1.18% | -2.7% |

From the supplement of paper PMC13380429
